A selection: hits, their analogues and other compounds. The true share with any hit is near 4%.
TRHR ag: TRH receptor (human) agonism | 0.18% of 360,000 active | activation, % at 2 µM | TRHR cells, calcium flux fluo-8, FDSS agonist mode
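In this calcium-flux screen, cells bearing human TRHR are dye-loaded with fluo-8, baselined for 10 cycles, then exposed to library compounds; positive kinetic calcium responses during the agonist phase mark hits, with TRH as control.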
TRHR PAM: allosterically enhances the human TRH receptor | P34981 | TRHR cells, fluo-8 calcium fluorescence, EC20 TRH enhancement | enhancement, % at 2 µM | 0.66% of 360,000 active | AID 493056; in the data active means enhancement above about 30%
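TRHR-expressing cells loaded with fluo-8 calcium dye were read kinetically (ex 480/em 530) during compound addition, then stimulated with an EC20 of TRH (10 nM final). Enhancement of the Gq-mediated intracellular calcium response was scored.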
D1 potentiator: enhances dopamine response at the human D1 receptor; HEK293 TREx D1 cells, calcium flux, dopamine EC20 potentiation; P21728; 0.036% of 360,000 active; AID 504651; potentiation, % at 10 µM; in the data active means potentiation above about 30%
Target sequence (P21728 whole entry, looked up): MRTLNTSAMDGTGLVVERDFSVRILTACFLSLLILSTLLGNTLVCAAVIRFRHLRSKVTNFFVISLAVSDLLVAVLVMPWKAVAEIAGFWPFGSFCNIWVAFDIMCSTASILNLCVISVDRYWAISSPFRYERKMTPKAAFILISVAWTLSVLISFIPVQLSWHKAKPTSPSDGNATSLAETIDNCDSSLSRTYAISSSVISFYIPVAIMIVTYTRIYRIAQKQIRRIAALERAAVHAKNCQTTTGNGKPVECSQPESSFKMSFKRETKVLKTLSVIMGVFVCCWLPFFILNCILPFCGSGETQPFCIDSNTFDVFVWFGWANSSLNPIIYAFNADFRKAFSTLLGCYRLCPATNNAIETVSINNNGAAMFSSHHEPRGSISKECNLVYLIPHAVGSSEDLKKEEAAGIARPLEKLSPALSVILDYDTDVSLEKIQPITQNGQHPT
Glioma ERSR ind: ER stress response induction in glioma. U87-MG GRP78 promoter luciferase reporter, 16 h. Potency, µM, hits mostly activators. 0.02% of 420,000 active. AID 602332; active means well fitted activation curve with a large enough effect; inconclusive means small, poorly fitted or top-dose-only effect; inactive means no such curve, though single readings can be large or run the other way; further: series mostly up to about 76 µM; nearly all actives have a fitted effect of over 35% in size
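Stably transfected U87-MG glioma cells carrying a GRP78-based luciferase sensor; 16 h compound incubation. Luminescence end-point read 10 min after Bright-Glo addition at room temperature.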
D1 antag: human D1 dopamine receptor antagonism | HEK293 TREx D1 cells, calcium flux, dopamine EC80; active compounds read low | activity change, negative = inhibition, % at 10 µM | 3.2% of 360,000 active | AID 504652; in the data active means activity change below about -30%
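After overnight tetracycline induction at 30 C, force-coupled D1 HEK293 cells took up a no-wash calcium dye at room temperature. Compounds were added and monitored 180 s, and the response to EC80 dopamine was then recorded.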
D1 ag: human D1 receptor agonism; HEK293 T-REx D1 cells, calcium flux, agonist mode; activation, % at 2 µM; 1% of 360,000 active; P21728
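Tetracycline-induced HEK293 TREx D1 cells, force-coupled to calcium signalling, were dye-loaded with a no-wash calcium kit. Compound was pin-added after a 10 s baseline. Fluorescence was read kinetically at 1 cycle/s for 180 s, with calcium rises flagged as agonism.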
A number is an active result; – = inactive; ? = inconclusive; · = no result shown. Unless noted, no stated cut-off is given here; in the data, active means activation above about 30%; inactive means the rest.

SMILES	TRHR ag	TRHR PAM	D1 potentiator	Glioma ERSR ind	D1 antag	D1 ag
CCOC(=O)N1CCC(NC(=O)CC2C(=O)NCCN2Cc2ccccc2)CC1 (stereo not given)	–	–	–	–	–	–
Cn1c(-c2cnn(-c3ccccc3)c2-n2cccc2)n[nH]c1=S	–	–	–	–	–	–
CCCC(C(=O)Nc1ccc(S(=O)(=O)Nc2ncccn2)cc1)c1ccccc1 (stereo not given)	–	–	–	–	–	–
C/C(O)=C1\C(=O)[C@@H]2[C@H]3c4c[nH]c5cccc(c45)C[C@H]3C(C)(C)N2C1=O	·	·	·	–	·	·
CN(C)CCNC(C(=O)Nc1cccc(S(=O)(=O)N2CCOCC2)c1)c1ccccc1 (stereo not given)	–	36	–	–	–	–
CCCC(=O)N1CCC1(C)C(=O)NCc1ccccc1SC (stereo not given)	·	·	·	–	·	·
Cc1ccc(Cl)cc1Nc1sc(C(=O)c2ccc(F)cc2)c(N)c1S(C)(=O)=O	–	–	–	–	–	–
O=C1N(Cc2ccccc2)c2ccc(Cl)cc2C12OCCO2	–	–	–	–	–	–
CCOC(=O)c1[nH]c(C)c(C(=O)NC2CCCCC2)c1C	–	–	–	–	-89	–
COc1ccc(-c2[nH]n(-c3ccc([N+](=O)[O-])cc3)c(=O)c2C=NCc2ccc(F)cc2)cc1	–	–	–	–	–	–
O=C(Nc1ccc(OC(F)(F)F)cc1)N1CCN(c2ccnc3cc(Cl)ccc23)CC1	–	–	–	–	-40.5	–
COc1cccc(C(=O)Nc2ccccc2OCc2cc(=O)n3cc(C)ccc3n2)c1	–	–	–	–	–	–
COc1ccc(OC)c(NC2=NC3(CCCC3)N=C(N)N2)c1	–	–	–	–	-56.8	–
COc1ccc(C(=O)NCC(C)(C)SCc2c(C)cc(C)cc2C)cc1	–	–	–	–	-61	56
Cc1ccc(/C=C/C(=O)Nc2ccc(Oc3ccccc3)cc2)o1	–	–	–	–	-32	–
CCNC(=S)Nc1ccc(Cl)cc1	–	–	–	–	–	–
CSc1ccccc1C(=O)Nc1cccc([N+](=O)[O-])c1	–	–	–	–	–	–
N#Cc1ccccc1-c1ccc2ncnc(NCc3cccs3)c2c1	·	·	·	–	·	·
COc1ccccc1CNC(=O)Cc1csc2nc(-c3ccccc3)cn12	–	–	–	–	-35	–
Cc1ccc(S(=O)(=O)c2nc(-c3ccccc3Cl)oc2NCCCN2CCOCC2)cc1	–	34.5	–	–	–	–
CC(C)NC(=O)NC(=O)CSc1ncccn1	–	–	–	–	–	–
O=C(NCc1ccco1)C1CCN(C(=O)c2ccc(Cl)cc2)CC1	–	–	–	–	–	–
COc1ccccc1NC(=O)CN1CCC(c2nc3ccc(C)cc3[nH]2)CC1	–	–	–	–	–	–
Cc1ccc(SCC(=O)Nc2cc([N+](=O)[O-])ccc2O)cc1	–	–	–	–	–	30
O=C(O)c1ccccc1-c1ccc(/C=C/c2cc(C(F)(F)F)[nH]c(=O)n2)o1	33	–	–	–	–	146
SMILES	TRHR ag	TRHR PAM	D1 potentiator	Glioma ERSR ind	D1 antag	D1 ag
Cc1ccccc1OCC(=O)NCC(=O)OCc1ccc2ccccc2c1	·	·	·	–	·	·
CCN(CC)c1ccc(C(=O)NNC(=O)CN2C(=O)NC(C)(c3ccccc3)C2=O)cc1 (stereo not given)	–	–	·	–	–	–
C=CCn1c(COc2ccccc2F)nnc1SCCN1C(=O)c2ccccc2C1=O	–	38	–	–	–	–
Cc1cc(NC(=O)Nc2ccc(Cl)c(Cl)c2)n(-c2ccccc2)n1	–	–	–	–	-44	–
Cc1ccccc1NC(=O)C1(NC(=O)c2cccc(N3C(=O)CSC3c3ccccc3)c2)CCCCC1 (stereo not given)	–	–	–	–	–	–
CC(=O)N1CCC[C@H]1C(=O)N1CCc2c(cnc(C)c2CNC(=O)/C=C/c2cccs2)C1	·	·	·	–	·	·
CN(C)CC(CCC(CN(C)C)C(O)(c1ccccc1)c1ccccc1)C(O)(c1ccccc1)c1ccccc1 (stereo not given)	–	–	–	–	-41.4	–
CN(C)C/C=C/C(O)(c1ccccc1)c1ccccc1	–	–	–	–	–	–
CCOc1ccc(NC(=O)c2ccccc2O)cc1	–	–	–	–	–	–
O=S(=O)(Cc1ccc(Cl)cc1)N1CCN(Cc2ccc3c(c2)OCO3)CC1	–	–	–	–	–	–
Cc1ncc2c(c1CNC(=O)c1ccc3c(c1)OCO3)CCN(C(=O)c1csc3c1CCCC3)C2	·	·	·	–	·	·
CC(C)(C)/C(O)=C/c1nc2ccccc2[nH]c1=O	–	–	–	–	–	45
CC(=O)c1ccc(N2CCN(S(=O)(=O)c3ccc4c(c3)CC(C)N4C(C)=O)CC2)cc1 (stereo not given)	–	–	–	–	-48	–
COc1ccccc1-c1ccc(C(=O)N(C)CC2COCCO2)c(N2CCN(c3ccccc3F)CC2)n1 (stereo not given)	·	·	·	–	·	·
Cc1c(Cl)cccc1Nc1nc(NCCO)c2ccccc2n1	–	–	–	32µM	–	–
COc1cc(OC)c(/C=C/c2ccc3ccccc3[n+]2[O-])c(OC)c1	·	·	·	–	·	·
COc1cccc(C(=O)c2sc(Nc3ccc(C)cc3C)c(S(=O)(=O)c3ccccc3)c2N)c1	–	–	–	–	–	–
CC1(C)CC(=O)C(C(c2ccco2)C2C(=O)CC(C)(C)CC2=O)C(=O)C1	–	38.6	–	–	–	–
CC1(C)Cc2nc3sc4c(N(CCO)CCO)nnnc4c3cc2CO1	–	30.3	–	–	–	–
CCc1ccc(CNC(=O)c2nn(-c3ccc(C)c(C)c3)nc2CO)cc1	–	–	–	–	–	–
CCOC(=O)c1ccc(NC(=O)CC2S/C(=N/N=C/c3c[nH]c4ccccc34)NC2=O)cc1 (stereo not given)	–	–	–	–	-36.4	–
CCOC(=O)C1CCN(C(=O)Cn2nc(CC)n3c(cc4sccc43)c2=O)CC1	–	30	–	–	–	–
Cc1csc(=O)n1CC(=O)OCC(=O)Nc1ccc(C(N)=O)cc1	–	–	–	–	–	–
Cn1c(/C(C#N)=C/C2CC=CCC2)nc2ccccc21 (stereo not given)	–	–	–	–	–	–
C=C1CC2C(CCC3(C)C2CCC3(O)C(C)=O)C2(C)CCC(=O)C=C12 (stereo not given)	–	–	–	–	-51	–
Cc1cccc(S(=O)(=O)N2CCN(Cc3ccc4c(c3)OCO4)CC2)c1	–	–	–	–	-34	–
CCOc1ccccc1C1CC(=O)NC(SCC)=C1C#N (stereo not given)	–	34	–	–	–	–
CC(CNC(=O)CC[C@H]1O[C@@H](n2cnc3c(NC(=O)c4ccccc4)ncnc32)[C@H](O)[C@@H]1O)c1ccccc1 (stereo not given in full)	·	·	·	–	·	·
CC(C)(C)c1ccc(OC2C(O)COC2/C=C/C#Cc2ccccc2)cc1 (stereo not given)	·	·	·	–	·	·
COc1ccc(OC)c(C(=O)Cn2nnc3ccccc3c2=O)c1	–	39	–	–	–	–

Source: PubChem (National Center for Advancing Translational Sciences (NCATS))
